This is an account of results in PubChem BioAssay AID652016 (National Center for Advancing Translational Sciences (NCATS), 2013).

Inconclusive results are not listed. Activity calls are given as the source filed them. Calls follow the shape of the dose curve; as a rule, active = well fitted inhibition curve with a large enough effect; inconclusive = small, poorly fitted or top-dose-only effect; inactive = flat fitted curve, though single readings scatter.
% is scaled to controls: 0 for no effect and ±100 for the full control effect; potency is read from the fitted curve at half-maximal effect.

Luciferin 4-monooxygenase (Photinus pyralis), sequence (P08659 whole entry, looked up): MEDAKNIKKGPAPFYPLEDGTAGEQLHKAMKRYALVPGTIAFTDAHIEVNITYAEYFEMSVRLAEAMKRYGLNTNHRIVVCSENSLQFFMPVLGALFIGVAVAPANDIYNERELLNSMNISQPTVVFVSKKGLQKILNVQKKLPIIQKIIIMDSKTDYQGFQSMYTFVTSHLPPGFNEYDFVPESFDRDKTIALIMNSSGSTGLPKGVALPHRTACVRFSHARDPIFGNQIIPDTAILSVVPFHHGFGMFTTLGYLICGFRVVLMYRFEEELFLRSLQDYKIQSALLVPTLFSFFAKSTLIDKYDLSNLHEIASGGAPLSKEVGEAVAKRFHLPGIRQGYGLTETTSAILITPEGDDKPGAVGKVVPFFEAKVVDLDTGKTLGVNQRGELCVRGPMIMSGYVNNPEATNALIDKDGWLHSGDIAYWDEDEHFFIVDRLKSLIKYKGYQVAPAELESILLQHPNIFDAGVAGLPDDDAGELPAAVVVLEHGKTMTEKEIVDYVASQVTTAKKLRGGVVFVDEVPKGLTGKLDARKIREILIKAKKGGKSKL

The experiment deals with Luciferin 4-monooxygenase (Photinus pyralis) (UniProt P08659). The experiment in a line: qHTS Assay for Inhibitors of Firefly Luciferase from the GSK Published Protein Kinase Inhibitor Set. To be noted: purified firefly luciferase, luminescence inhibition; series mostly up to 57.5 µM; activity change, negative = inhibition: at the top concentration. Summed up:
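Purified P. pyralis luciferase, 10nM, with 10uM D-luciferin and 10uM ATP in 50mM Tris acetate pH 7.5, 10mM Mg acetate, 0.01% Tween-20, 0.05% BSA. Titration ~60uM to 300pM; luminescence read after about 5 min.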
For the compound `COc1cc2ncn(-c3cc(OCc4ccccc4C(F)(F)F)c(C(N)=O)s3)c2cc1OC`, the “activity change, negative = inhibition” value was -6.98% (inactive). Consider `CCn1c(-c2nonc2N)nc2c(C#CC(C)(C)O)ncc(OCC3CCCN3)c21` (stereo not drawn), for which the “activity change, negative = inhibition” value is -25.6% (inactive). For `COc1cc2c(cc1Nc1nc(Nc3cccc(F)c3C(N)=O)c3cc[nH]c3n1)N(C(=O)CN1CCN(C(C)C)CC1)CC2`, the “activity change, negative = inhibition” value is 4.88% (inactive). Consider `Fc1ccc(Oc2nccc(-c3c(-c4ccc(F)cc4)ncn3C3CCNCC3)n2)cc1`, for which the “activity change, negative = inhibition” value was 5.77% (inactive).

`Oc1[nH]c2ccccc2c1C=Nc1ccc(-n2cncn2)cc1`: the Potency was 18300 nM (active). On to `CCCN1CCCC(c2ccc(Nc3nc(Nc4cc(F)ccc4C(N)=O)c4cc[nH]c4n3)c(OC)c2)C1` (stereo not drawn), for which the “activity change, negative = inhibition” value was 27.6% (inactive). Turning to `N#Cc1c(NC(=O)c2ccccc2F)sc2c1CCCC2`, the Potency was 819 nM (active). For `Cc1nnc(-c2ccc(C)c(-c3ccc(C(=O)NCc4ccc(Cl)cc4)cc3)c2)o1`, the “activity change, negative = inhibition” value is 3.77% (inactive).

Consider `O=C(Nc1n[nH]c2nnc(-c3cccnc3)cc12)C1CC1`, for which the “activity change, negative = inhibition” value is 6.05% (inactive). Still for that read-out and setting: with `NC(=O)CCc1ccccc1Oc1nccc(-c2c(-c3ccc(F)cc3)ncn2C2CCNCC2)n1` the figure was 11.4% (inactive); with `NS(=O)(=O)c1ccc(Nc2cc(-c3ccc(O)c(F)c3)[nH]n2)cc1`, -17.6% (inactive). Take `CCc1ccc(Oc2nccc(-c3c(-c4ccc(F)cc4)ncn3C3CCNCC3)n2)cc1`: the “activity change, negative = inhibition” value was 0.977% (inactive). As to `N#Cc1cccc(Nc2ncc(-c3ccccc3)o2)c1`, the Potency was 1030 nM (active). On to `CC(Oc1cc(-n2cnc3ccc(OCC4CCN(C)CC4)cc32)sc1C(N)=O)c1ccccc1Cl` (stereo not drawn), for which the “activity change, negative = inhibition” value is 8.04% (inactive). Consider `Cc1ccc2c(-c3ccnc(Nc4ccccc4)n3)c(-c3ccc(F)cc3)nn2n1`, for which the “activity change, negative = inhibition” value is 1.59% (inactive). On the same count and under the same terms, with `CNC(=O)c1cncc(C=Cc2ccccc2C)c1` the figure was 9.18% (inactive); with `NS(=O)(=O)c1cccc(-c2cc3ccncc3cc2OCc2ccccc2)c1`, -9.85% (inactive). Turning to `O=C(O)c1ccc(Oc2nccc(-c3c(-c4ccc(F)cc4)ncn3C3CCNCC3)n2)cc1`, the “activity change, negative = inhibition” value is 12.2% (inactive). Consider `Fc1ccc(-c2nc3n(c2-c2ccncc2)CCS3)cc1`, for which the “activity change, negative = inhibition” value is -5.01% (inactive).

Regarding `CCn1c(-c2nonc2N)nc2cncc(C(=O)N3CCNCC3)c21`, the “activity change, negative = inhibition” value was 4.9% (inactive). For the compound `CN1CCN(CCCNc2nc3ccc(Oc4ccc(NC(=O)Nc5cc(C(F)(F)F)ccc5F)cc4)cc3[nH]2)CC1`, the “activity change, negative = inhibition” value is -22.9% (inactive). Regarding `COc1cc2ncnc(Nc3ccc(C)c(O)c3)c2cc1OC`, the “activity change, negative = inhibition” value was 1.88% (inactive). Turning to `COc1ccccc1Nc1ncc(-c2ccccc2)o1`, the Potency is 1030 nM (active). `COc1cc2ncn(-c3cc(OC(C)c4ccccc4Cl)c(C(N)=O)s3)c2cc1OC` (stereo not drawn): the Potency entry was “inactive”.

Consider `NS(=O)(=O)c1ccc(-c2ccc3c(NC(=O)C4CC4)n[nH]c3c2)cc1`, for which the “activity change, negative = inhibition” value is -13.7% (inactive).

As to `NCc1ccc(-c2nc(-c3ccc(Cl)c(O)c3)c(-c3ccncc3)[nH]2)cc1`, the “activity change, negative = inhibition” value was -11.5% (inactive).

For the compound `Fc1ccc(-c2ncn(CCCN3CCOCC3)c2-c2ccncc2)cc1`, the “activity change, negative = inhibition” value is -12.5% (inactive). As for `CN1CCC(C(=O)Nc2n[nH]c3nc(-c4ccc(O)cc4)c(Br)cc23)CC1`, the Potency entry was “inactive”. Take `NC(=O)c1cc(-c2ccc(F)cc2)cc(-c2ccncc2)c1N`: the “activity change, negative = inhibition” value was 0.778% (inactive). Consider `Nc1nonc1-c1nc2cnccc2n1C1CCCCC1`, for which the “activity change, negative = inhibition” value was 21.4% (inactive).

`Cc1ccc(NC(=O)c2ccnc(N3CCCC3)c2)cc1-c1ccc(C(=O)NCC2CC2)cc1`: the “activity change, negative = inhibition” value was -8.62% (inactive).

`Fc1ccc(-c2ncn(C3CCNCC3)c2-c2ccnc(Oc3ccc(F)c(F)c3)n2)cc1`: the “activity change, negative = inhibition” value is 3% (inactive). The same measure, in the same setting: the same measure for `COc1ccc(-c2nn3ncccc3c2-c2ccnc(Nc3cccc(C(F)(F)F)c3)n2)cc1`: -0.544% (inactive).
